A selection: hits, their analogues and other compounds. The true share with any hit is near 28%.
CYP2C9 inhib: blocks human cytochrome P450 2C9 | CYP2C9 Supersomes, luciferin-H conversion, luminescence | P11712 | inhibition, % at 5 µM | AID 777 | 96,000 tested, 20% active;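 active means blocking of liver enzyme CYP2C9 beyond about 50% at 5 µM, limit read from the data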
CYP2C9 act: activators of human CYP2C9; recombinant CYP2C9, luciferin-H conversion, luminescence; hits give high values; factor 1 = untreated enzyme, 0 = blocked; activation factor at 5 µM; 96,000 tested, 1.4% active; AID 1024;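 active means activation factor of 2 or more for CYP2C9 at a 5 µM dose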
PLK1 PBD inh: inhibitors of human Plk1 polo box domain binding | P53350 | Plk1 PBD phosphopeptide binding, fluorescence polarization | inhibition, %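 (tested at about 20 µM)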 | 97,000 tested, 0.13% active | AID 693; in the data active means inhibition above about 34%, passing the limit was not always enough
Target sequence (P53350 whole entry, looked up, the tested form may be a part): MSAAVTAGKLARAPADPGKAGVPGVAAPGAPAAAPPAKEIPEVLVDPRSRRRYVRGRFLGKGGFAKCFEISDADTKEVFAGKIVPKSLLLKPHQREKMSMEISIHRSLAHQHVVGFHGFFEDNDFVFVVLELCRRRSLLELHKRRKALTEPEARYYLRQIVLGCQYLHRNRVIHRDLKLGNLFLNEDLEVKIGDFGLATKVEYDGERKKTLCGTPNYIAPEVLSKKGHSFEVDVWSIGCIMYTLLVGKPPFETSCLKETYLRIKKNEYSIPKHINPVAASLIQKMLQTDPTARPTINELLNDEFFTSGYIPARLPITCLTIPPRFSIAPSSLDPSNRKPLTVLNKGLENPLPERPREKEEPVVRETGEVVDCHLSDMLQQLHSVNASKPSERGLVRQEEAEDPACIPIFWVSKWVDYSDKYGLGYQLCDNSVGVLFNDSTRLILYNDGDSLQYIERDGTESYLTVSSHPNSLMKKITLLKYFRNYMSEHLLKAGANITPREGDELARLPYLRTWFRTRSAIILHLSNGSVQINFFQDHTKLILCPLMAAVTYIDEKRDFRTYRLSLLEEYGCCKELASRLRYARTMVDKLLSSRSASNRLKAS
PLK1 kinase inh: blocks human PLK1 kinase activity | P53350 | inhibition, % at 10 µM | 97,000 tested, 0.53% active | recombinant PLK1 kinase, TR-FRET peptide phosphorylation;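 active means inhibition of 50% or more in the single-concentration screen; inactive means inhibition below 50%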
CYP2C19 inh: human CYP2C19 inhibition | P33261 | CYP2C19 Supersomes, luciferin-H EGE luminescence, 30 min | inhibition, % at 5 µM | 96,000 tested, 21% active;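 active means CYP2C19 inhibition above a set limit at 5 µM in the primary screen, cut at about 50% in these data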
CYP2C19 activ: activators of human cytochrome P450 2C19 | P33261 | recombinant CYP2C19, luciferin-H EGE luminescence; hits give high values; 0 = fully inhibited enzyme, 1 = untreated enzyme | activation factor at 5 µM | 96,000 tested, under 10 active;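 active means activation factor of at least 2 at 5 µM in the primary screen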
Large screens that a line does not name were inactive.

Cc1ccc(NC(=O)N(Cc2ccco2)C(C)c2ccco2)cc1C (stereo not given)	none
COc1ccc(S(=O)(=O)NNC(=O)C2Cc3c(ccc4ccccc34)O2)cc1 (stereo not given)	none
CCCc1cc(C(=O)NCc2ccco2)no1	none
CC1(C)CC(=O)C=C(N=CC2=C(O)CC(C)(C)CC2=O)C1	none
CCn1c2ccccc2c2cc(NS(=O)(=O)c3ccc(C)cc3)ccc21	CYP2C9 inhib 86, CYP2C19 inh 54
N#Cc1cn(CC(=O)NCCc2c[nH]c3ccccc23)c2ccccc12	CYP2C9 inhib 66, CYP2C19 inh 50 (no result: PLK1 PBD inh, PLK1 kinase inh)
COc1ccc(N2CCN(c3ccc(NC(=O)C4CCCCC4)cc3C#N)CC2)cc1	none
CC(C)C(=O)NC(=S)Nc1ccccc1C(F)(F)F	CYP2C9 inhib 63, CYP2C19 inh 73
CCOCCCNC(=O)C(NC(=O)c1cnccn1)c1ccc(C)cc1 (stereo not given)	CYP2C19 inh 59
CCCC(=O)C1=C(O)C(C(=O)OC)C(C)(C)CC1=Nc1ccc(N)cc1 (stereo not given)	CYP2C19 inh 52
O=C(CCN1C(=O)C2CC=C(Cl)CC2C1=O)Nc1ccccc1O (stereo not given)	CYP2C19 inh 59 (no result: PLK1 PBD inh, PLK1 kinase inh)
Cc1cccc(C)c1NS(=O)(=O)c1c(C)[nH]c(=O)[nH]c1=O	none
Cc1snc(S(=O)(=O)/C(C#N)=N/Nc2ccc(C(F)(F)F)cc2)c1C#N	CYP2C9 inhib 94
COc1ccccc1OC1=NS(=O)(=O)c2ccccc21	none
CCOc1ccc(-c2cc(CCCC(=O)NCc3ccc(C)cc3)no2)cc1	CYP2C9 inhib 53.3
O=C(O)C1C2CCC(C2)C1C(=O)Nc1nc2ccccc2s1 (stereo not given)	none
COc1cccc(NC(=O)COC(=O)c2c3c(nc4ccccc24)CCC(C)C3)c1 (stereo not given)	CYP2C9 inhib 56
CCOC(=O)C(C)(C)Sc1nc2c(cnn2-c2ccc(Cl)cc2)c(=O)[nH]1	CYP2C9 inhib 76
COc1ccc(-c2cc(C(F)(F)F)n3nc(C(=O)N4CCOCC4)nc3n2)cc1	none
CC(C)CNC(=O)C1C2C=CC(C2)C1C(=O)O (stereo not given)	none
COc1ccc(C(C(=O)NCc2ccccc2)N(Cc2ccc3c(c2)OCO3)C(=O)c2cnccn2)cc1 (stereo not given)	CYP2C9 inhib 94.2, CYP2C19 inh 93.9
COC(=O)c1ccc2c(c1)C(C)(C)C(/C=C/c1ccc(O)cc1)=[N+]2C	CYP2C9 inhib 99, CYP2C19 inh 95
Cc1ccc(OCc2nnc(NC(=O)c3ccco3)s2)c(C)c1	none
CCOc1ccc(OCC(=O)c2c(O)c3ccccc3oc2=O)cc1	CYP2C9 inhib 91
c1ccc2c(CNCCN3CCOCC3)cccc2c1	none
O=C(c1ccc(N2CCCCS2(=O)=O)cc1)N1CCN(c2ccc(N3CCOCC3)nn2)CC1	none (no result: PLK1 PBD inh, PLK1 kinase inh)
CCS(=O)(=O)CCSc1nc2ccccc2o1	none
N#Cc1c(N)nc(SCC(=O)NCCc2ccccc2)c(C#N)c1-c1cccs1	none
O=C(O)CCNS(=O)(=O)c1ccc(Oc2ccccc2)cc1	none
CCOC(=O)c1ccc(CC(=O)c2oc3cc(O)ccc3c2C)o1	CYP2C9 inhib 65.5
O=C(Nc1ccncc1)c1cccs1	CYP2C9 inhib 52
COc1cccc(N2C(=O)CC(N3CCc4ccccc43)C2=O)c1 (stereo not given)	CYP2C19 inh 83
C=CCNC(=O)CCCCCNS(=O)(=O)c1ccc(OC)cc1	none
N#Cc1nc(COc2ccccc2F)oc1NCCc1ccccc1	CYP2C9 inhib 88, CYP2C19 inh 88
CCC(=O)c1ccc(OCc2ccc(C(=O)OC)o2)c(OC)c1	CYP2C9 inhib 56 (no result: PLK1 PBD inh, PLK1 kinase inh)

High-throughput results: PubChem, several laboratories
